Records with an inconclusive call do not appear. Activity calls are given as the source filed them. The call rests on the fitted dose curve; in most records, active means well fitted cell-killing curve with a large enough effect; inconclusive means small, poorly fitted or top-dose-only effect, or effect the other way; inactive means no such curve, though single readings can be large or run the other way.
Potency means the concentration at half of the fitted maximal effect.

The assay deals with CAOV3. As to the kind of experiment: Confirmatory qHTS for gynecologic anti-cancer compounds from libraries of approved drugs and bioactive compounds. Further: nearly all actives have a fitted effect of over 55% in size. To be noted: gynecologic cancer cell panel viability, ATPlite luminescence, 48 h; series mostly up to 57.6 µM. The method in brief:
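Cells (1,000/well) were plated, left 16 h at 37 C/5% CO2, then given compound at 11 concentrations (1:3) from 57.5 uM to 0.977 nM for 48 h. ATPlite luminescence after 15 min at room temperature gave IC50 values.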
(qHTS replaces the single test concentration by a dilution series.)
Turning to `COc1cc2c(Oc3ccc(-c4cnc(Nc5ccc(F)cc5)n(C)c4=O)cc3F)ccnc2cc1OCCCN1CCOCC1`, the Potency was 19.3 µM (active).

With `O=C(c1ccc(/C=C/c2n[nH]c3ccccc23)cc1)N1CCNCC1`, the Potency is 19.3 µM (active).

Regarding `Cc1cc(C2CCCCC2)n(O)c(=O)c1`, the Potency is 12.5 µM (active).

As for `COc1ccccc1N1CCN(CC(O)COc2cccc3ccccc23)CC1` (centres undefined), the Potency result was “inactive”.

Consider `O=C1NC(=O)C(c2cnc3ccccn23)=C1c1cn2c3c(cccc13)CN(C(=O)N1CCOCC1)CC2`, for which the Potency result was “inactive”.

For the molecule `CCS(=O)(=O)c1cccc(-c2cc(C(=O)NC3CCN(C)CC3)c(C)c3[nH]c4ncc(C)cc4c23)c1`, the Potency is 0.672 µM (active).

`O=C(CCCCCCC(=O)Nc1ccccc1)NO`: the Potency is 12.2 µM (active).

With `CN1CCN(Cc2ccc(NC(=O)Nc3ccc(Oc4cc(NC(=O)C5CC5)ncn4)cc3)cc2C(F)(F)F)CC1`, the Potency is 13.7 µM (active).

For `CN1C(=O)C(Cc2c[nH]c3ccccc23)NC1=S` (centres undefined), the Potency entry is “inactive”.

`NC(=O)Nc1cc(-c2cccc(F)c2)sc1C(=O)NC1CCCNC1` (centres undefined): the Potency is 1.22 µM (active).

Turning to `CCCC(Nc1nc(-c2ccc(NC(=O)NCC)c(OC)c2)ncc1C)c1cccnc1` (centres undefined), the Potency result is “inactive”.

Consider `COc1ccc(-c2ccc3c(N4CCOCC4C)nc(N4CCOCC4C)nc3n2)cc1CO` (centres undefined), for which the Potency entry was “inactive”.

`CN[C@@H](C)C(=O)N[C@H]1CN(C(=O)CC(C)C)CC[C@H]2CC[C@@H](C(=O)NC(c3ccccc3)c3ccccc3)N2C1=O`: the Potency result is “inactive”.

Take `CCOc1ccc(Nc2nc(-c3c(C)nc4ccccn34)cs2)cc1`: the Potency entry was “inactive”.

Consider `CCCCN(CCCC)CC(O)c1cc(Cl)cc2c1-c1ccc(Cl)cc1/C2=C/c1ccc(Cl)cc1` (centres undefined), for which the Potency result was “inactive”.

On to `CN1CCN(CCOc2cc(OC3CCOCC3)c3c(Nc4c(Cl)ccc5c4OCO5)ncnc3c2)CC1`, for which the Potency entry was “inactive”.

With `CC(C)Oc1ccc(C(=O)NC(CNC(=O)CN(C)C)Cc2ccc(-c3cn4cccc(C(C)O)c4n3)cc2)cc1Cl` (centres undefined), the Potency result is “inactive”.

With `CC(Oc1ccc2[nH]nc(/C=C/c3cnn(CCO)c3)c2c1)c1c(Cl)cncc1Cl` (centres undefined), the Potency was 2.73 µM (active).

Turning to `CCC1C(=O)N(C)c2cnc(Nc3ccc(C(=O)NC4CCC(N5CCN(CC6CC6)CC5)CC4)cc3OC)nc2N1C(C)C` (centres undefined), the Potency was 2.17 µM (active).

As to `O=C(Nc1cccnc1)N1CCC(Cc2cccc(Oc3ccc(C(F)(F)F)cn3)c2)CC1`, the Potency entry was “inactive”.

For `CCN(CC)CCOc1ccc(/C(=C(\Cl)c2ccccc2)c2ccccc2)cc1`, the Potency was 100 µM (active).

With `CC(C)[C@@H](CS(=O)(=O)C(C)C)N1C(=O)[C@@](C)(CC(=O)O)C[C@H](c2cccc(Cl)c2)[C@H]1c1ccc(Cl)cc1`, the Potency entry is “inactive”.

For `O=C(/C=C/c1cccc(S(=O)(=O)Nc2ccccc2)c1)NO`, the Potency was 10.6 µM (active).

Take `C#C[C@]1(O)CC[C@H]2[C@@H]3CCC4=CC(=O)CC[C@@H]4[C@H]3CC[C@@]21CC`: the Potency result was “inactive”.

`Cc1cnc(Nc2ccc(CN3CCOCC3)cc2)nc1Nc1cccc(S(=O)(=O)NC(C)(C)C)c1`: the Potency is 3.85 µM (active).

For the molecule `COc1cc(C(=O)N2CCC(N3CCN(C)CC3)CC2)ccc1Nc1ncc2c(n1)N(C)c1ccccc1C(=O)N2C`, the Potency was 10.9 µM (active).

For the molecule `Cc1cc(Nc2cc(N3CCN(C)CC3)nc(/C=C/c3ccccc3)n2)n[nH]1`, the Potency is 7.69 µM (active).

`CNc1nccc(-c2cccnc2Oc2cc(C(=O)Nc3cccc(C(F)(F)F)c3)ccc2C)n1`: the Potency is 24.3 µM (active).

Regarding `COc1cc(F)c(F)c(Nc2ccc(I)cc2F)c1NS(=O)(=O)C1(CC(O)CO)CC1` (centres undefined), the Potency result was “inactive”.

In the case of `CC(C)C[C@H](NC(=O)[C@H](CCc1ccccc1)NC(=O)CN1CCOCC1)C(=O)N[C@@H](Cc1ccccc1)C(=O)N[C@@H](CC(C)C)C(=O)[C@@]1(C)CO1`, the Potency was 3.06 µM (active).

As to `COc1cccc2c1C(=O)c1c(O)c3c(c(O)c1C2=O)C[C@@](O)(C(=O)CO)C[C@@H]3O[C@H]1C[C@H](N)[C@H](O[C@@H]2CCCCO2)[C@H](C)O1`, the Potency is 9.68 µM (active).

In the case of `OCCNC1CCCc2c1[nH]c1ccc(-c3ccccc3)cc21` (centres undefined), the Potency is 24.3 µM (active).

As for `CCN1CCN(Cc2ccc(Nc3ncc(F)c(-c4cc(F)c5nc(C)n(C(C)C)c5c4)n3)nc2)CC1`, the Potency entry was “inactive”.

In the case of `COc1cc2c(NC3CCN(C(C)C)CC3)nc(C3CCCCC3)nc2cc1OCCCN1CCCC1`, the Potency was 8.63 µM (active).
